Source: PubChem
Only some compounds are listed: those with a hit (about 1.8% of all), similar ones and a draw of the others.
LYPLA1 counter = counter-screen for PME1 inhibitors: inhibitors of human LYPLA1 | AID 2174 | O75608 | recombinant LYPLA1, FP-Rh probe fluorescence polarization | inhibition, % at 5.9 µM | 320,000 tested, 0.16% active;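 active means inhibition above the mean of all tested compounds plus 3 SD, set per campaign, cut at about 14% in these data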;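 further: inhibitors block serine hydrolase probe labeling of LYPLA1 so polarization falls; 0% = enzyme with DMSO and 100% = wells lacking LYPLA1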
PP5 inh = blocks human protein phosphatase 5 activity. P53041. 320,000 tested, 0.18% active. inhibition, % at 6.7 µM. purified PP5c, OMFP substrate fluorescence;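 active means inhibition above the campaign's mean inhibition across all tested compounds plus 3 SD, cut at about 9.5% in these data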;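 further: 0% = DMSO only and 100% = 100 µM cantharidin control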
PME-1 primary = PME-1 (human) inhibition | Q9Y570 | recombinant PME-1, FP-Rh probe fluorescence polarization | inhibition, % at 5.9 µM | 320,000 tested, 0.53% active | AID 2130;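 active means inhibition above the campaign mean of all compounds plus 3 SD, cut at about 26% in these data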;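 further: competitive labeling of PME-1 active site by serine hydrolase directed probe; 0% = PME-1 with DMSO and 100% = wells lacking PME-1 enzyme; inhibitors block probe labeling so polarization falls and inhibition rises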
LYPLA2 counter = blocks human lysophospholipase 2, a PME1 counter-screen | inhibition, % at 5.9 µM | O95372 | AID 2177 | recombinant LYPLA2, FP-Rh probe fluorescence polarization | 320,000 tested, 0.38% active;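 active means inhibition above the screen-wide mean plus 3 SD, limit set per campaign, cut at about 26% in these data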;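 further: 0% = LYPLA2 with DMSO and 100% = wells lacking LYPLA2 enzyme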
Target sequence (O95372 whole entry, looked up): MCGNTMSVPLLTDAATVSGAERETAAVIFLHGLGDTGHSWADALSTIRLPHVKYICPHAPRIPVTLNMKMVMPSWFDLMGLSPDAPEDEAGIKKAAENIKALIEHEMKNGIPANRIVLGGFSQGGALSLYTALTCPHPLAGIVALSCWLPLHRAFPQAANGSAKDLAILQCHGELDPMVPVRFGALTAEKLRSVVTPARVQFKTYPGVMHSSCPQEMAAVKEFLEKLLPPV
Fam108B inh = counter-screen for RBBP9 inhibitors: inhibitors of mouse Fam108B; recombinant Fam108B, FP-Rh probe fluorescence polarization; inhibition, % at 9.51 µM; 300,000 tested, 0.33% active; AID 1947;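 active means inhibition above the screen mean inhibition plus 3 SD, computed separately per campaign, cut at about 18% in these data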;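 further: inhibitors lower polarization as less probe binds the enzyme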
PP1 inh = blocks human PP1-alpha phosphatase, a PP5 counter-screen; purified PP1alpha, OMFP fluorescence; 320,000 tested, 0.9% active; P62136; inhibition, % at 6.7 µM;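 active means inhibition above the mean inhibition of all tested compounds plus 3 SD, computed separately for each screening campaign, cut at about 15% in these data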
Target sequence (P62136 whole entry, looked up): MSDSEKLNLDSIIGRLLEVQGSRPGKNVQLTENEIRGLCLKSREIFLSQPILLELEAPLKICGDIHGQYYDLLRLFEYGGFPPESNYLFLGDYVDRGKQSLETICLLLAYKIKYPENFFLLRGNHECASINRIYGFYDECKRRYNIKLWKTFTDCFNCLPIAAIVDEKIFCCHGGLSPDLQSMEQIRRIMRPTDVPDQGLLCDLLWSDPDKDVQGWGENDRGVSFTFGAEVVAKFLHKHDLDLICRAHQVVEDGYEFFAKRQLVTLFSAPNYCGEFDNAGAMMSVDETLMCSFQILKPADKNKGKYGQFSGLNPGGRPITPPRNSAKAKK
Fam108b confirm = confirmation of mouse Fam108b serine hydrolase inhibitors; shares compounds with Fam108B inh; recombinant Fam108b, FP-Rh probe fluorescence polarization; inhibition, % at 9.51 µM; 930 tested, 44% active;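 active means inhibition above a limit from the primary screen, the mean over all compounds plus 3 SD, cut at about 19% in these data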;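 further: 0% = median of active Fam108b wells and 100% = catalytically dead S170A mutant; inhibitors free the probe so polarization falls as inhibition rises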
Fam108b ABPP HTS = mouse ABHD17B inhibition; shares compounds with Fam108B inh; recombinant Fam108b, gel-based ABPP, fluorophosphonate probe; inhibition, % at 20 µM; 260 tested, 44% active; in the data active means inhibition above about 40%
* marks the source's active call; other numbers are inactive results; . = no result given.

SMILES	LYPLA1 counter	PP5 inh	PME-1 primary	LYPLA2 counter	Fam108B inh	PP1 inh	Fam108b confirm	others
Fc1ccc(CN2CCCN(Cc3nc(-c4ccc5c(c4)OCO5)no3)CC2)cc1	-0.9	2.2	0.4	2.1	-1.7	1.5	.
C=CCn1c(SCC(=O)NC2CCCC2)nnc1-c1ccccn1	-4.7	-0.7	-3.8	-1.0	0.7	1.3	.
Cc1c(Nc2ncccc2C(=O)O)cccc1C(F)(F)F	-0.6	-1.3	2.7	1.1	-0.3	0.4	.
CCCCN1C(=O)C(O)=C(C(C)=O)C1c1ccccc1 (stereo unspecified)	-2.9	-1.6	-4.1	6.4	-4.1	-1.6	.
CCOC(=O)Cc1cc(=O)n2[nH]c(C)c(-c3ccc(OC)cc3)c2n1	-0.6	-2.9	-6.2	-1.5	0.8	13.1	.
CN(C)c1ccc(/C=N\NC(=O)c2cccc3cc[nH]c23)cc1	-0.1	3.5	25.2	-0.7	-3.1	-4.6	.
CN(C)/C=N/N(C)c1ncccc1[N+](=O)[O-]	3.5	2.9	3.6	4.0	2.3	1.2	.
COc1ccc2nc(N3C(=O)/C(=C/c4ccccc4)NC3=S)sc2c1	3.8	3.8	57.6*	-3.0	19.7*	1.6	22.4*
CCc1cc(/C(Cc2ccc3ccccc3n2)=N\O)c(O)cc1O	8.2	5.4	34.0*	16.5	25.2*	-0.8	30.1*
CCCc1cc(=O)oc2cc(OCC(=O)NCCc3c[nH]c4ccccc34)ccc12	-4.1	7.1	-12.6	-0.1	-4.4	2.2	.
O=C(Nc1nccs1)c1ccc(-c2ccc(Cl)cc2)o1	-5.3	1.2	-9.8	-5.9	-3.9	1.9	.
COc1cccc(/C=N/Nc2nc(Nc3ccc([N+](=O)[O-])cc3)nc(N3CCCC3)n2)c1O	-13.6	5.5	4.6	-22.9	24.6*	15.5*	31.3*
NNC(=O)c1oc2nc(-c3cccs3)cc(-c3ccco3)c2c1N	-1.2	0.1	14.2	3.5	24.5*	7.8	23.7*
O=C(NCc1ccc2c(c1)OCO2)C(=O)NCC1OCCN1S(=O)(=O)c1ccccc1 (stereo unspecified)	-3.0	-1.1	-1.6	0.6	1.6	3.0	.
CC(=O)c1c(C)[nH]c(C(=O)COC(=O)c2ccc(Cl)nc2)c1C	-0.1	1.8	5.6	1.3	.	0.1	.
Cc1ccc(S(=O)(=O)N[C@@H](CO)C(=O)N[C@@H](Cc2ccc(O)cc2)C(=O)O)cc1	0.4	-2.4	1.1	-3.4	-2.4	0.0	.
CCOC(=O)C1=C(CSc2nc(CC)c(C)cc2C#N)OC(N)=C(C#N)C1c1ccc(OC)cc1 (stereo unspecified)	-8.5	6.2	-3.0	-13.8	-9.1	6.2	.
CCOC(=O)c1[nH]c(C)c(C(=O)OCc2ccccc2F)c1C	-2.3	1.1	-0.6	-0.8	-3.5	-1.8	.
Cc1[nH]n(-c2ccccc2)c(=O)c1N=Nc1c(O)cc(S(=O)(=O)N(C)C)c2ccccc12	-0.5	5.5	53.9*	6.0	75.0*	3.7	88.8*	Fam108b ABPP HTS=0.0
Cc1ccc(C2Nc3cccc4cccc(c34)N2)s1	-8.1	-0.5	11.6	2.0	29.1*	0.9	12.9
Oc1ccc(Cl)cc1CNc1cccc2cccnc12	-6.2	2.4	6.8	1.2	20.8*	0.9	0.5
N#Cc1c(Cl)nsc1NCCN1CCOCC1	-4.1	2.3	-12.4	-6.6	-0.2	4.5	.
COc1ccc(CCC(=O)N2CCN(S(=O)(=O)c3cccc(Cl)c3)CC2)cc1	-1.4	1.1	2.9	-0.5	.	0.0	.
CCN(CC)S(=O)(=O)c1cc(NC(=O)COC(=O)c2ccc(NC(=O)CC#N)cc2)ccc1C	-16.5	4.1	-1.6	-9.7	-3.0	2.4	.
COc1cc2nc(Nc3ccc(C)c(Cl)c3)nc(N)c2cc1OC	5.5	6.5	34.8*	4.2	22.8*	9.2	15.8
SMILES	LYPLA1 counter	PP5 inh	PME-1 primary	LYPLA2 counter	Fam108B inh	PP1 inh	Fam108b confirm	others
N#Cc1c(Cl)c(Cl)c2nnc(-c3ccc(Br)cc3)n2c1Cl	1.8	4.1	17.3	4.6	19.3*	2.7	9.6
CCCC1Nc2ccc(C(=O)O)cc2C2C=CCC12 (stereo unspecified)	-4.6	3.0	-22.1	0.3	25.3*	2.0	0.6
Fc1ccc(C2Nc3cccc4cccc(c34)N2)cc1	-7.8	0.3	10.9	-4.1	33.4*	-0.6	10.6
Oc1ccc(C2Nc3cccc4cccc(c34)N2)c(O)c1	2.9	5.6	63.6*	18.4	66.7*	2.9	44.5*	Fam108b ABPP HTS=65.0*
COc1ccccc1NC(=O)N1CCc2[nH]c3ccc(F)cc3c2C1	-1.6	0.8	5.5	-1.3	21.5*	5.6	-5.7
CC1CCCCN1C(=O)COC(=O)c1cccc(NS(=O)(=O)c2ccccc2)c1 (stereo unspecified)	0.2	5.5	-0.8	-2.9	10.2	-9.1	.
COc1c(O)c(O)c2oc(-c3ccccc3)cc(=O)c2c1OC	-0.8	3.3	6.7	-2.6	-0.4	1.2	.
N[C@H](CSCc1ccccc1)C(=O)Nc1ccc([N+](=O)[O-])cc1	-11.2	2.6	26.3*	0.0	29.5*	6.0	-5.3
COc1ccccc1N1CCN(CCC(=O)Nc2ccc(F)cc2)CC1	-1.1	-1.9	-0.6	-1.9	-1.1	-0.2	.
CC(C)C1Nc2ccc(C(=O)O)cc2C2C=CCC21 (stereo unspecified)	-4.9	0.8	-8.2	0.9	8.3	5.0	.
O=C(O)C(S)C(S)C(=O)O (stereo unspecified)	-6.4	-2.2	-3.9	5.0	21.1*	6.3	12.9
CCCOc1ccc(C2Nc3cccc4cccc(c34)N2)cc1	-7.0	4.1	49.4*	-4.4	25.5*	3.8	15.0
COc1ccc(C(=O)C(C)OC(=O)c2nc3nccc(C)n3n2)cc1 (stereo unspecified)	0.9	-3.8	-6.9	-3.4	.	-1.7	.
O=C(NCC1CCCN1S(=O)(=O)c1cccs1)c1cccc(F)c1 (stereo unspecified)	-1.4	1.6	0.1	1.6	-2.1	-5.6	.
CCCc1ccc(C2C3=C(CC(C)(C)CC3=O)NC3=C2C(=O)c2ccccc23)cc1 (stereo unspecified)	-19.9	2.5	4.5	-12.3	23.6*	9.9	0.5
COc1nc(N)nc(N)c1NS(=O)(=O)c1ccc(C)cc1	4.4	0.2	-7.5	-2.0	0.7	-0.8	.
Nc1c(Cl)cc(-c2[nH]c3cc(C(=O)NCCO)ccc3c(=O)c2O)cc1Cl	-20.7	0.4	41.5*	-26.2	28.6*	0.3	17.9
O=C(O)CCNc1cc(N2CCN(C(=O)c3ccco3)CC2)c2noc3c2c1C(=O)c1ccccc1-3	3.1	6.8	-8.8	0.4	38.3*	11.8	11.0
Cc1csc(NC(=O)c2sc3nc(-c4cccs4)ccc3c2N)n1	-15.8	1.3	45.1*	-11.7	31.1*	1.2	6.7
O=C1C2C3C=CC(C3)C2C(=O)N1CNc1ccc(O)cc1 (stereo unspecified)	10.6	6.9	44.5*	23.9	32.9*	2.4	12.0
